From PubChem BioAssay AID1863 (Southern Research Specialized Biocontainment Screening …, 2009)
Several values for one entry are separate records, joined by “and”; a condition that tells them apart may be missing. Identical values can stand only once. Among all 300,000 compounds or so, about 480 (0.16%) were called active. Only a sample is shown. Results with a measured potency or affinity are listed apart. Unmarked numbers belong to inactive results.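 The calls were made as follows: active = inhibition over 29.93%, a cutoff 3 SD above the screen mean, later confirmed by dose response; inconclusive = inhibition over 29.93% but no dose response follow-up; inactive = inhibition at most 29.93% or unconfirmed.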

assay: inhibitors of PhoP regulon expression, primary screen, Salmonella Typhimurium, GFP reporter (AID 1863);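 also: 0% = low Mg2+ inducing control and 100% = high Mg2+ repressing control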; details: S. Typhimurium PhoP-regulated promoter GFP reporter, 4 h; at 50 µM; hits give high values

Row | Compound | inhibition
1 | C=CCN(c1ccccc1)S(=O)(=O)c1cccc(C(=O)N2CC(C)CC(C)C2)c1 (stereo not drawn) | -1.91%
2 | CCCOc1ccc(C(C)(O)CN2CCOCC2)cc1 (stereo not drawn) | 6.65%
3 | CCOC(=O)C1CCN(Cc2ccc(O)c3ncccc23)CC1 | 6.23%
4 | Oc1ccc(CN2CCCCC2)c2cccnc12 | 8.92%
5 | CN(Cc1ccccc1)S(=O)(=O)c1ccccc1[N+](=O)[O-] | 6.63%
6 | CCn1cc(C(=O)NC(C)C)c(=O)c2cc(F)c(N3CCN(C(=O)c4ccco4)CC3)cc21 | 3.82%
7 | COc1ccccc1NC(=S)N1CCN(c2ccccc2F)CC1 | -4.74%
8 | CCn1cc(C(=O)O)c(=O)c2cnc(N3CCN(C(=S)Nc4ccccc4Cl)CC3)nc21 | 14.7%
9 | COc1ccc(CCNC(=O)C(C(=O)c2ccc(F)cc2)n2ccccc2=O)cc1OC (stereo not drawn) | 7.45%
10 | Cc1cc(C)n(CCNS(=O)(=O)c2ccc(C)c(C)c2)n1 | 5.17%
11 | CC(C)(C)NC(=O)NC(=O)CSc1ncn[nH]1 | 4.4%
12 | O=C(NC(=S)NNC(=O)c1cc2ccccc2cc1O)c1ccco1 | -4.81%
13 | O=C(NNC(=O)c1ccccc1O)c1ccco1 | 4.25%
14 | O=C1CC(c2cc([N+](=O)[O-])ccc2Cl)c2c(ccc3ccccc23)N1 (stereo not drawn) | -8.09%
15 | COc1cccc(/C=C/C(=O)OCC(=O)Nc2ccccc2Sc2ccccc2)c1 | 14.5%
16 | COC(=O)C1=CO[C@@H](OC2OC(CO)C(O)C(O)C2O)[C@@H]2[C@@H](C)[C@@H](O)C[C@H]12 (stereo partly drawn) | -2.72%
17 | Cc1ccc(C)c(/C(O)=C2/C(=O)C(=O)N(CCN3CCOCC3)C2c2ccc(C)o2)c1 (stereo not drawn) | 3.28%
18 | Cc1ccc(S(=O)(=O)Oc2ccc(/C=N/NC(=O)c3nn(C)cc3Cl)cc2)cc1 | 1.65%
19 | Cc1ccccc1NC(=O)Cn1nc(-c2ccc(Cl)s2)ccc1=O | -3.56%
20 | O=C(c1cnc2n(c1=O)CCS2)N1CCN(C(c2ccccc2)c2ccc(Cl)cc2)CC1 (stereo not drawn) | 3.09%
21 | O=C1CN(/N=C/c2ccc([N+](=O)[O-])o2)C(=O)N1 | -5.89%
22 | O=C(O)/C=C/c1ccc([N+](=O)[O-])o1 | 23.2%
23 | COc1ccc2nc(Nc3ccc4c(c3)OCO4)sc2c1 | 14%
24 | CC(C)CN(C(=O)COC(=O)CCCc1nc2ccccc2s1)c1c(N)n(Cc2ccccc2)c(=O)[nH]c1=O | -9.27%

Row | Compound | inhibition
25 | O=C(NCCCc1ccccc1)c1ccc(-n2cncn2)c([N+](=O)[O-])c1 | 2.7%
26 | O=c1[nH]cc(-c2ccccc2)c(=O)[nH]1 | -0.675%
27 | O=c1[nH]cc(O)c(=O)[nH]1 | 6.24%
28 | O=[N+]([O-])c1ccccc1/C=N/n1c(C2CCCCC2)n[nH]c1=S | 8.51%
29 | Cn1c(-c2ccccc2)c(CCO)c2ccccc21 | -0.97%
30 | c1ccc(-n2c3ccccc3c3ccccc32)cc1 | -2.33%
31 | O=C(CN(Cc1ccc(Br)cc1)S(=O)(=O)c1ccccc1)NCC1CCCO1 (stereo not drawn) | -5.51%
32 | Cc1ccc(N2CC(C(=O)Nc3ccccc3C(=O)NC3CCCCC3)CC2=O)cc1 (stereo not drawn) | 3.33%
33 | CC(NC(=O)CCNC(=O)c1ccccc1Cl)C1CC2CCC1C2 (stereo not drawn) | 10.5%
34 | Cc1cccc(Nc2cc(=O)[nH]c(=O)[nH]2)c1C | 11.8%
35 | Nc1nc(Cl)nc2c1ncn2[C@@H]1O[C@H](CO)[C@@H](O)[C@H]1O | -6.56% and 6.76%
36 | NC(=O)c1ncn([C@@H]2O[C@H](CO)[C@@H](O)[C@H]2O)c1O | 2.19%
37 | Nc1ccn([C@@H]2O[C@H](CO)[C@@H](O)[C@@H]2O)c(=O)n1 | -7.73% and -0.16%
38 | Nc1ncnc2c1ncn2[C@@H]1O[C@H](CO)[C@@H](O)[C@H]1O | 3.62%
39 | Nc1cnn(C2OC(CO)C(O)C2O)c(=O)n1 (stereo not drawn) | -3.56%
40 | Nc1ccn([C@@H]2O[C@H](CO)[C@@H](O)C2O)c(=O)n1 (stereo partly drawn) | -5.08% and -1.41%
41 | Cc1cc(C)c(NC(=O)CNC(=O)CN2C(=O)NC3(CCCc4ccccc43)C2=O)c(C)c1 (stereo not drawn) | 0.74%
42 | Cc1cccc(Nc2nccc(N(C)C)c2C#N)c1 | -5.86%
43 | COc1ccc(-c2noc(CCC(=O)NCCN3CCN(c4ccccc4F)CC3)n2)cc1 | -6.34%
44 | O=C(Nc1cccc2ccccc12)N1CC=C(c2ccccc2)CC1 | 8.64%
45 | CC(CN1CCCCC1)C(=O)NN (stereo not drawn) | 2.4%
46 | O=C(CNC(=O)c1ccccc1F)N/N=C/c1cn[nH]c1-c1ccccc1 | -11.6%
47 | Cc1cc(OCC(=O)OCC(=O)N(C)c2c(N)n(Cc3ccccc3)c(=O)[nH]c2=O)ccc1Cl | -6.01%
48 | O=C(NCC1CCCO1)c1cccnc1Nc1ccccc1F (stereo not drawn) | 8.77%

Row | Compound | inhibition
49 | CC1=C(C(=O)Nc2cccc([N+](=O)[O-])c2)C2(CCC(C)CC2)OC1=O (stereo not drawn) | -3.06%
50 | O=C(Cc1ccc(-n2c(=O)[nH]c3ccsc3c2=O)cc1)NCc1cccnc1 | 0.29%
51 | CNC(=S)Nc1cc(C(F)(F)F)ccc1Cl | 4.05%
52 | COc1cc(/C=C/C(=O)CC(=O)/C=C/c2ccc(O)c(OC)c2)ccc1O | 8.28%
53 | COc1cc(/C=C/C(=O)O)ccc1O | -9.92%
54 | O=C(Cn1c(=O)oc2cc(S(=O)(=O)N3CCCC3)ccc21)Nc1ccccc1Br | -3.67%
55 | CCNc1nc(NC(C)C)nc(OCC)n1 | -7.28%
56 | CCO[C@@H]1OC(C(=O)N2CCN(Cc3ccc4c(c3)OCO4)CC2)=C[C@H](C2CCCCC2)[C@H]1CCCO | 2.5%
57 | CCCCCCCNC(=O)C1(CC2CC(c3cccc(Br)c3)=NO2)CCN(C(=O)OC(C)(C)C)CC1 (stereo not drawn) | -0.33%
58 | CCCCCCCNC(=O)C1(CC2CC(c3cccc(Br)c3)=NO2)CCN(C(=O)C2CCCC2)CC1 (stereo not drawn) | 12.9%
59 | CCCCCCCNC(=O)C1(CC2CC(c3ccc(Cl)cc3)=NO2)CCN(C(=O)C2(C)CC2)CC1 (stereo not drawn) | -5.4%
60 | CCCCCCCNC(=O)C1(CC2CC(c3ccccc3)=NO2)CCNCC1 (stereo not drawn) | 0.18%
61 | Cc1ccccc1C(=O)Nc1ccccc1NC(=O)c1ccccc1Br | -5.42%
62 | CCc1nc(C)cn1S(=O)(=O)c1cc(Br)ccc1OC | 1.41%
63 | COC(CNC(=O)C(=O)NCC1OCCN1C(=O)c1ccc(Cl)cc1)OC (stereo not drawn) | 12.8%
64 | CC(C)C[C@H](NC(=O)N1CCn2c1nc1ccccc12)C(=O)NCc1ccco1 | -1.56%
65 | CCn1ncc([N+](=O)[O-])c1C(=O)Nc1ccc(C)c(C)c1 | -7.66%
66 | Cc1cc2nc(N)sc2cc1C | 3.73%
67 | CN(C)c1ccc2nc3ccc(=[N+](C)C)cc-3sc2c1 | -2.55%
68 | CC1(C)Cn2c(nnc2-c2ccccc2)S1 | -3.09%
69 | O=c1[nH]c2ccccc2c(O)c1-c1ccccc1 | 1.77%
70 | CC[n+]1ccccc1/C=C/c1ccc(N(C)C)cc1 | -19.2%
71 | CC[n+]1c(/C=C/c2ccc(OC)c(OC)c2)ccc2ccccc21 | -6.54%
72 | CN(C)c1ccc(/C=C/c2ccc3ccccc3n2)cc1 | 0.11%

Row | Compound | inhibition
73 | C[n+]1c(/C=C/c2ccc(O)cc2)ccc2ccccc21 | 18.4%
74 | CN(C)c1ccc(/C=C/c2cccc[n+]2[O-])cc1 | -8.32%
75 | CN(CCCS(=O)(=O)[O-])c1ccc(/C=C/c2ccc3ccccc3[n+]2C)cc1 | 0.91%
76 | Cc1ccc(-n2ccnc(SCC(=O)NC3CCCC3)c2=O)cc1Cl | -4.24%
77 | COc1ccc(OC)c(NC(=O)C2CCN(C(=O)c3cccs3)CC2)c1 | 2.52%
78 | O=C(c1cc(F)ccc1F)C1CCCN(C(=O)c2ccco2)C1 (stereo not drawn) | -3.85%
79 | COc1ccccc1N1CCN(C(=O)Nc2cccc(Cl)c2)CC1 | -5.86%
80 | Cc1c(OCC(=O)NC(Cc2ccc(Cl)cc2)C(=O)O)ccc2c(-c3ccccc3)cc(=O)oc12 (stereo not drawn) | -1.09%
81 | COc1cc(/C=C2/CC(C)OC2=O)c([N+](=O)[O-])cc1OC (stereo not drawn) | 0.79%
82 | Cc1ccsc1C(C(=O)NCc1ccccc1)N(C(=O)c1csnn1)c1ccccc1 (stereo not drawn) | 12.3%
83 | CCc1c(C)nc(N)c(C#N)c1-c1ccccc1 | 4.1%
84 | O=C1CC(c2ccccc2)CC(O)=C1C=Nc1ccccc1 (stereo not drawn) | -10.4%
85 | COc1ccc(C)cc1NC(=O)NNC(=O)C1CCC(C(C)(C)C)CC1 (stereo not drawn) | -7.11%
86 | CSc1ccc(CN(C)CC(=O)NCc2ccccc2)cc1 | -8.5%
87 | O=C(c1cc2nc(-c3ccco3)cc(C(F)(F)F)n2n1)N1CCN(c2ccc(F)cc2)CC1 | -5.29%
88 | CCCC[n+]1c2ccccc2cc2ccccc21 | 20.6%
89 | CCCCCCCC[n+]1cccc2c3ccccc3ccc21 | 0.34%
90 | CCCCCCCCC[n+]1cccc2c3ccccc3ccc21 | -3.12%
91 | CCCCC[n+]1cccc2c3ccccc3ccc21 | -3.43%
92 | Cc1cc(-n2cc(Br)c(=O)[nH]c2=O)nc(-c2ccccc2)n1 | -4.05%
93 | O=C(C1CCC1)N1CCc2cc(S(=O)(=O)NCCN3CCN(c4ccccc4F)CC3)ccc21 | 13.8%
